# Compound activity as filed in PubChem.
# Sampled rows, rich in hits. Any-hit rate of the full collection: about 3.7%.
# PfHsp90 yeast 2: growth inhibition of yeast expressing Plasmodium Hsp90; S. cerevisiae expressing PfHsp90, BacTiter-Glo ATP, 48 h; yeast lacking PDR1 and PDR3 efflux regulators; inhibition, % at 9.4 µM; actives 0.32% (n = 310,000); AID 504621;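 active = every replicate shows inhibition above about 80%, whatever the replicate mean, limit read from the data; inconclusive = mean inhibition reaches the set limit but some replicate falls short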
# tim10-1 inh: inhibits growth of tim10-1 mutant yeast. actives 2.2% (n = 330,000). S. cerevisiae tim10-1 ts strain growth, BacTiter-Glo, 24 h. inhibition, % at 20 µM. AID 463190;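 active = inhibition of at least 40%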;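 also: mutant grown at 25 °C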
# tim23-1 inh: growth inhibitors of tim23-1 mutant yeast | inhibition, % at 20 µM | S. cerevisiae tim23-1 growth, BacTiter-Glo luminescence, 24 h | actives 1.3% (n = 330,000);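 active = growth inhibition of the mutant yeast at or above 50%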;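 also: temperature-sensitive mutant grown at 25 °C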
# TIM10 inh: growth inhibitors of TIM10 yeast strain | inhibition, % at 10 µM | S. cerevisiae TIM10 strain growth, BacTiter-Glo luminescence, 24 h | actives 1.4% (n = 330,000);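 active = inhibition of 40% or more at the single tested concentration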;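 also: wild-type TIM10 isogenic control strain grown at permissive 25 °C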
# Rce1 inhib: yeast Ras-converting enzyme inhibition; Q03530; yeast membranes, quenched prenylated peptide cleavage fluorescence; calls only; actives 0.27% (n = 290,000);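 active = fall in fluorescence gain of 50% or more versus controls, with final raw signal at or below 3038400; inconclusive = same 50% fall but final raw signal above 3038400; inactive = fall in fluorescence gain under 50%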
# Target sequence (Q03530 whole entry, looked up): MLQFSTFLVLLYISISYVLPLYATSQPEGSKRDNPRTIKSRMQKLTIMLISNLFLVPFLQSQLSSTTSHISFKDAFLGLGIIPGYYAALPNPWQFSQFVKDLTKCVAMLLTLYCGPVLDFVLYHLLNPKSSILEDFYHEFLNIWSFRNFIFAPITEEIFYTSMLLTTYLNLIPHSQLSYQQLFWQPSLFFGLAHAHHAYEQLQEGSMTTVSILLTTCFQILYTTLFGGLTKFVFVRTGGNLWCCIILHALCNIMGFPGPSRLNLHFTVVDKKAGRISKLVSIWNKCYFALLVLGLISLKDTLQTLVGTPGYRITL
# tim10-1 conf: tim10-1 yeast growth inhibition, confirmed; S. cerevisiae tim10-1 ts strain growth, BacTiter-Glo, 24 h; inhibition, % at 20 µM; shares compounds with tim10-1 inh; actives 56% (n = 7,400);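 active = inhibition of yeast growth at or above a set limit in either of two repeat tests at 20 µM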;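 also: tim10-1 mutant grown at permissive 25 °C to find synthetic lethal compounds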
# Numbers stand for hits; i = inactive; ? = inconclusive; nt = not tested or not shown.
SMILES,PfHsp90 yeast 2,tim10-1 inh,tim23-1 inh,TIM10 inh,Rce1 inhib,tim10-1 conf
CN(C)C(=S)SCC(=O)NCc1ccc(F)cc1,i,i,i,i,i,nt
COc1ccc(OC)c(NC(=O)CSc2nnc(CNC(=O)c3cc(OC)c(OC)c(OC)c3)o2)c1,i,i,i,i,i,nt
Cc1ccc(NC(=O)CSC2=Nc3ccccc3C3CC=NN23)c(C)c1 (configuration not stated),i,44,i,i,i,i
CN(C)/N=C/C=C1\CCC/C(=C\c2ccc(F)c(F)c2)C1=O,i,46.0,i,i,i,47.9
CCCCCC(=O)NNC1CC(=O)N(c2ccccc2)C1=O (configuration not stated),nt,i,i,i,i,nt
Cc1onc(-c2ccccc2)c1C(=O)NCCc1ccc(Cl)cc1,i,i,i,i,i,nt
Cc1nn(Cc2ccc(Cl)cc2Cl)c(C)c1NC(=O)c1nn(C)cc1Cl,i,43.9,i,i,i,37.7
Cc1cc(C)n(-c2nc(NCCO)c3c4c(sc3n2)CCCC4)n1,nt,i,i,i,i,nt
CC(C)(C)OC(=O)N(CCc1ccccc1)Cc1ccccc1OCc1cccc(NC(=O)/C=C/c2ccccc2)c1,i,nt,nt,nt,nt,nt
Cc1cccc(C(=O)NCC(=O)N2CCN(S(=O)(=O)c3ccc4c(c3)OCCO4)CC2)c1,i,i,i,i,nt,nt
CCOC(=O)c1c(C)[nH]c(C)c1C(=O)COC(=O)c1ccc([N+](=O)[O-])s1,i,i,i,i,nt,nt
CCCCCCN1C=C/C(=C\C=C(C#N)C#N)c2ccccc21,i,49,i,i,i,i
Cc1cc(C)c(S(=O)(=O)c2ccccc2)c(OC(=O)c2c(Cl)cc(Cl)cc2Cl)n1,i,41,i,i,i,36
CCc1cccc(NC(=O)C2CCCN(c3ncnc4c3nc3n4CCCCC3)C2)c1 (configuration not stated),i,40,i,i,i,i
O=C(Nc1ccc(NC(=O)c2ccc([N+](=O)[O-])o2)cc1Cl)c1ccco1,i,i,i,i,i,nt
CC1CCN(C(=O)c2cc(F)c(F)cc2Cl)CC1,i,i,i,i,i,nt
Cc1nonc1C(=O)N/N=C/c1ccncc1,i,i,i,i,i,nt
c1ccc(CNc2nc(-c3cccnc3)nc3ccccc23)cc1,i,i,i,i,i,nt
S=C(NNc1ccnc2cc(Cl)ccc12)Nc1ccc(Cl)cc1Cl,i,i,i,i,i,nt
O=C(COc1ccccc1)Nc1ccc(S(=O)(=O)N2CCCC2)cc1,i,41,i,i,i,i
O=C(c1ccco1)N1CCCC(c2nc3c(nnn3Cc3cccc(Cl)c3)c(=O)[nH]2)C1 (configuration not stated),i,53,i,i,nt,i
COc1cc(/C=N/NC(=O)c2nnn(-c3nonc3N)c2C(C)C)ccc1OCc1ccc(F)cc1,i,43,i,i,i,i
CCc1cccc(C)c1NC(=O)Cn1nc(C)n2cccc2c1=O,i,i,i,i,i,nt
O=C(Cn1cnc2ccccc2c1=O)Nc1nnc(SCc2ccc(Cl)cc2)s1,i,i,i,i,i,nt
CCSc1nnc(CCNS(=O)(=O)c2ccc(C(C)=O)cc2)n1C,i,i,i,i,i,nt
SMILES,PfHsp90 yeast 2,tim10-1 inh,tim23-1 inh,TIM10 inh,Rce1 inhib,tim10-1 conf
COc1ccccc1N1C(=O)CC(Sc2n[nH]c(-c3cccc(C)c3)n2)C1=O (configuration not stated),i,47,i,i,i,36
CN(CCc1ccccn1)C1CC(=O)N(c2ccc(Cl)cc2)C1=O (configuration not stated),i,41,i,i,i,34
CN(C)CCCN(C(=O)c1cccs1)c1nc2cc3c(cc2s1)OCO3,i,i,i,i,i,nt
CCn1c2ccccc2c2nc3ccccc3nc21,i,43,i,i,i,35
O=c1c2cn[nH]c2nc(SCc2cc(=O)n3cc(Br)ccc3n2)n1-c1ccc(Br)cc1,i,i,i,i,i,nt
COc1ccc2cc3cc(C(=O)N4CC(C)CC(C)C4)oc3nc2c1 (configuration not stated),i,56,i,i,i,i
N#C/C(=C\c1cn[nH]c1-c1ccc(Cl)cc1)C(=O)NCc1ccccc1,i,43,i,i,i,46
CC1(C)Cc2c(sc(NC(=O)C(=O)N3CCCC3)c2C#N)CO1,i,41,i,i,i,i
Cc1cccc2cccnc12,i,i,i,i,nt,nt
Cc1ccc(/C=N/c2sc(Cc3ccccc3)c(C)c2C(N)=O)o1,i,48,i,i,i,46
COc1ccc(Cl)cc1/C=C1/C(=O)ON=C1C,i,i,i,i,i,nt
Cc1ccc(S(=O)(=O)N2CCN(c3cc4c(cc3[N+](=O)[O-])n(C)c(=O)n4C)CC2)cc1,i,43,i,i,i,i
COc1ccc(CSCC(=O)Nc2ccc(S(=O)(=O)N3CCCCCC3)cc2)cc1,i,42,i,i,i,i
COc1ccc(S(=O)(=O)NCC(=O)NCc2cc(=O)n(C)c(=O)n2C)cc1C,i,i,i,i,i,nt
N=c1oc2cc(O)ccc2cc1C(=O)Nc1ccc(Cl)cc1,i,44,i,i,i,i
CCOc1ccc(C(=O)OCC(=O)N2CC(C)OC(C)C2)cc1OCC (configuration not stated),i,i,i,i,nt,nt
CCCCCCCCCS(=O)(=O)N/N=C/c1cccc([N+](=O)[O-])c1,nt,42,i,i,i,i
Cc1ccc(/C=C2/SC(=S)N(C3CCCCC3)C2=O)o1,i,i,i,i,i,nt
O=C(NCCCN1CCCC1=O)c1c(O)nc2ccccn2c1=O,i,i,i,i,i,nt
O=C(/C=C/c1ccc([N+](=O)[O-])cc1)c1cccs1,i,i,i,i,i,nt
COc1ccc(CN(C)C(=O)c2cc(S(=O)(=O)N3CCOCC3)ccc2N2CCCC2)cc1,nt,i,i,i,i,nt
O=[N+]([O-])c1ccc(Nc2ccc(Cl)cc2)nc1,i,59,i,i,i,42
CCOC(=O)N1CCN(S(=O)(=O)c2c[nH]c(C(=O)OC)c2)CC1,i,i,i,i,i,nt
COc1ccc(S(=O)(=O)Nc2ccccc2C(N)=O)cc1OC,i,i,i,i,i,nt
O=C(COC(=O)c1ccccn1)Nc1ccc2c(c1)OCCO2,i,i,i,i,nt,nt
CCOC1(OCC)C(c2ccc(N)cc2)C(C#N)(C#N)C1(OCC)OCC (configuration not stated),nt,41.9,i,i,i,i
CCOC(=O)c1cnc2c(OC)cccc2c1N1CCN(c2ccc(OC)cc2)CC1,i,40.0,i,i,i,i
CCOc1ccc(-c2nnc3ccc(SCC(=O)N4CCCCC4)nn23)cc1,i,i,i,i,i,nt
O=C(Nc1cc(Cl)ccc1N1CCOCC1)c1cnccn1,i,i,i,i,i,nt
Cc1nn2c(c1-c1ccc(Cl)cc1)N=C(c1ccco1)CC2c1ccccc1 (configuration not stated),i,41.9,i,i,i,33.7
